# Assay outcomes: PubChem, several laboratories
# Rv3671c protease: inhibits the M. tuberculosis serine protease Rv3671c. P9WHR9. inhibition, % at 5.96 µM. 320,000 compounds, 0.048% hits; in the data active means inhibition above about 38%;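 further: extracellular domain of Rv3671c used as enzyme; 0% = enzyme with DMSO and 100% = no enzyme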
# Target sequence (P9WHR9 whole entry, looked up, the tested form may be a part): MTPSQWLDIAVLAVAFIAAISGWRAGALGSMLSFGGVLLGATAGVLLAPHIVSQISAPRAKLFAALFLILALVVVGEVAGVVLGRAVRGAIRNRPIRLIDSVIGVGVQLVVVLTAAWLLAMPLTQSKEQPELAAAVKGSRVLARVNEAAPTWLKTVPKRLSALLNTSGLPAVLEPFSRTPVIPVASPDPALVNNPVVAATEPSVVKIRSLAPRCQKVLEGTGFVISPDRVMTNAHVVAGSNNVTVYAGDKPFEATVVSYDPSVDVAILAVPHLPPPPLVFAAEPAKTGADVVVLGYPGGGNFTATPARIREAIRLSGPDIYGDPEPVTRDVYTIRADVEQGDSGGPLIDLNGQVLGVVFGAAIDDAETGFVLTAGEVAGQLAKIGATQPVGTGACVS
# Mtb hypoxia inh: Mtb hypoxia fluorescent reporter inhibition; fluorescence inhibition, % (concentration not given with the values); 300,000 compounds, 0.1% hits; AID 1159583; M. tuberculosis hypoxia-regulated fluorescent reporter, fluorescence; in the data active means fluorescence inhibition mostly above about 23%, no sharp cut-off; inactive means mostly below about 17%
# FBA Mtb inh: inhibitors of M. tuberculosis fructose-bisphosphate aldolase; P9WQA3; purified M. tuberculosis FBA, fluorescence read-out; inhibition, % at 1 µM; 360,000 compounds, 2.3% hits; in the data active means inhibition above about 27%;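 further: 0% = vehicle and 100% = reference inhibitor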
# GDH-TPI inh: counter-screen for M. tuberculosis FBA inhibitors: GDH-TPI coupled enzymes; GDH-TPI coupled enzyme counterscreen, NADH absorbance; inhibition, % at 4.8 µM; 360,000 compounds, 1.2% hits; AID 588335; in the data active means inhibition above about 30%;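 further: 0% = DMSO wells and 100% = wells lacking the enzyme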
# FadD28 FP inh: inhibitors of Mycobacterium tuberculosis FadD28 bisubstrate binding; FadD28 bisubstrate probe binding, fluorescence polarization; inhibition, % at 12.5 µM; 360,000 compounds, 0.22% hits; in the data active means inhibition above about 8.5%, passing the limit was not always enough
# Mtb UGM inh: Mtb UDP-galactopyranose mutase inhibition | purified UGM, fluorescence polarization probe displacement | 320,000 compounds, 0.06% hits | AID 504406 | inhibition, % at 10 µM | P9WIQ1; in the data active means inhibition above about 10%, passing the limit was not always enough
# Starred values were filed as active, the others as inactive; ? = inconclusive; . = no result given; + = active, no number. Shown are actives, neighbours in structure and some others; about 3.5% of the full set was active somewhere.
SMILES,Rv3671c protease,Mtb hypoxia inh,FBA Mtb inh,GDH-TPI inh,FadD28 FP inh,Mtb UGM inh
O=C1c2cccc3cccc(c23)C(=O)N1/N=C/c1ccc(O)cc1O,10,.,-6,47*,-3,1
Cc1cc[n+](-c2[nH]c(=O)sc2C=NNC([S-])=Nc2ccccc2)cc1,.,14,.,.,.,.
COc1ccc2c3c(c(=O)oc2c1OCC(N)=O)CCCC3,-2,11,75*,-5,-4,1
CCC(C)[C@H](NC(=O)C1CC(=O)N(c2ccc3c(c2)OCCO3)C1)C(=O)NC1CCCC1 (some centres not stated),0,6,2,-11,-5,0
CCOC(=O)[C@]12Cc3cc4c(cc3C1N(Cc1ccccc1)C(=O)c1ccccc12)OCO4 (some centres not stated),.,6,.,.,.,.
O=C1c2ccccc2NC(c2ccc(-c3cccc(F)c3)o2)N1O (configuration not stated),1,12,13,11,-3,4
CCCCCCSc1cccc(-c2nc3ccc(C)cn3c2NCc2ccccc2)c1,-3,17,36*,9,-4,3
Cc1ccc(C(=O)CCC(=O)N2CCN(c3ccc(F)cc3)CC2)cc1,-7,.,1,1,0,2
CCOC(=O)c1ccc(Oc2c(C)oc3c(CN4CCN(C)CC4)c(O)ccc3c2=O)cc1,-10,5,157*,22,-2,2
Cc1ccc(C2N(C)c3ccccc3-c3nc4ccccc4n32)o1 (configuration not stated),5,4,183*,19,-1,-4
CC(=O)Nc1cc(-c2ccc(S(C)(=O)=O)cc2)cn2c(-c3ccc(F)cc3)cnc12,.,.,0,8,-3,.
COC(=O)c1[nH]c2cccc(OC)c2c1NC(=O)CN1CC(C)OC(C)C1 (configuration not stated),8,5,11,-2,0,3
C=CCN1C(=O)/C(=C/c2ccccc2)SC1=Nc1nccs1,.,-9,.,.,.,.
COCCCn1c(=NC(=O)c2ccncc2)c(C#N)cc2c(=O)n3cccc(C)c3nc21,-10,-2,+,7,-3,?
CCN(CC)Cc1c(O)ccc2c(=O)c(Oc3ccccc3OC)c(C)oc12,-1,5,+,22,0,3
Cc1cc(C(=O)NN=Cc2cccc(Cl)c2Cl)no1,.,22,.,.,.,.
CN1C(=O)C2C(C=Cc3ccccc3)N3C(=O)CN(CCO)C(=O)[C@@]3(C)C2C1=O (some centres not stated),.,6,.,.,.,.
Cc1ccc(S(=O)(=O)N/N=C/c2ccc(O)c(O)c2)cc1[N+](=O)[O-],11,.,-3,33*,-4,2
C#CCNC(=O)C1=CC(c2ccc(C#C)cc2)CC(OCc2ccc(CO)cc2)O1 (configuration not stated),.,18,.,.,.,.
O=C1OC(CN2CCOCC2)CN1N=Cc1ccc([N+](=O)[O-])o1 (configuration not stated),-2,-7,-1,32*,1,0
COc1ccccc1NS(=O)(=O)c1cccc(C(=O)N/N=C/c2ccc(C)o2)c1,2,.,-1,41*,-3,-1
O=C(Nc1ccc2c(c1)OCO2)c1cccs1,9,9,-1,14,-3,-1
C=CCn1c(N)c(C(=O)OCCC)c2nc3ccccc3nc21,-8,2,175*,17,-2,0
Cc1cc2c(=O)n(NC(N)=O)c(C)nc2s1,7,.,150*,-2,-4,0
COC(=O)c1ccc(C23CC4(C2)C(CN(Cc2cccnc2)C4c2ccccc2)C3c2ccccc2)cc1 (configuration not stated),.,-8,.,.,.,.
SMILES,Rv3671c protease,Mtb hypoxia inh,FBA Mtb inh,GDH-TPI inh,FadD28 FP inh,Mtb UGM inh
Cn1c(O)c(/C=N/c2ncccn2)c(=O)n(C)c1=O,-7,3,4,32*,-1,-1
COc1ccccc1/C=C(\NC(=O)c1ccc(OC)c(OC)c1)C(=O)Nc1cccc([N+](=O)[O-])c1,-4,-4,0,32*,-1,4
COCCNC(=O)[C@@]1(C)C=CC(Cc2ccccc2)N1C(=O)c1ccccc1 (some centres not stated),.,-8,.,.,.,.
CC(=O)c1cnc(N(C)C)s1,-2,.,3,38*,-1,1
COc1cc(/C=C2/SC(=O)NC2=O)ccc1Oc1ccc([N+](=O)[O-])cc1[N+](=O)[O-],6,9,-1,26,0,0
COc1cc(/C=N\Nc2nc3ccccc3o2)cc(OC)c1OC,-4,.,5,34*,1,1
CCCOc1ccc(-c2cn3ccccc3n2)cc1[N+](=O)[O-],-2,6,4,14,-2,0
COc1ccc2c(c1)c(C(=O)NN=Cc1cccs1)c(C)n2C,.,1,.,.,.,.
CCN(CC)C(=O)CSc1nc2cc(OC)c(OC)cc2c(=O)n1Cc1ccc(Cl)cc1,-9,11,27*,-5,-5,-1
O=C(C1CCN(S(=O)(=O)N2CCOCC2)CC1)N1CCN(c2ccc(F)cc2)CC1,3,-3,-3,-16,-4,-2
O=C(Nc1ccc2c(c1)OCCO2)c1cnc2n(c1=O)CCS2,-3,4,-1,31*,0,1
COc1ccc(C(=O)N/C(=C\c2cn(C)c3ccccc23)C(=O)N2CCN(C)CC2)cc1,-8,-8,-1,43*,0,2
NS(=O)(=O)c1ccc(NC=C2C(=O)OC3(CCCCC3)OC2=O)cc1,-5,0,-1,32*,1,2
